Source: the supplement of paper PMC13380429

Experiments:
[1] = test system: Vero E6 infected with SARS-CoV-2; assay: morphology score (similarity to uninfected cells); higher = more like uninfected cells; conditions: 24 h
[2] = test system: Vero E6 infected with SARS-CoV-2; assay: SARS-CoV-2 infection rate relative to infected DMSO; higher = more infection, active = 60 or less; conditions: 24 h

SMILES | morphology score [1] | SARS-CoV-2 infection rate [2]
O=C(O)CCc1ccc(NCc2cccc3c2CCCN3CCOc2ccccc2)cc1F (10 µM) | -0.0144 | 110% (inactive)
CCCCCCCCCCCCCCCC(=O)OC[C@@H](NC(=O)C(Cl)Cl)[C@H](O)c1ccc([N+](=O)[O-])cc1 [chloramphenicol-palmitate] (10 µM) | 0.04 | 106% (inactive)
C/C(=N\NC(=N)N)c1cc(NC(=O)CCCCCCCCC(=O)Nc2cc(/C(C)=N/NC(=N)N)cc(/C(C)=N/NC(=N)N)c2)cc(/C(C)=N/NC(=N)N)c1 [semapimod] (0.833333 µM) | -0.352 | 115% (inactive)
O=C(O)/C=C/c1ccc(Cn2ccnc2)cc1 [ozagrel] (10 µM) | 0.12 | 92% (inactive)
CCc1nc2c(C)nc(C)cc2n1-c1ccc(CCNC(=O)NS(=O)(=O)c2ccc(C)cc2)cc1 [grapiprant] (10 µM) | 0.243 | 93.5% (inactive)
COc1[nH]c2ccc(F)cc2c1C(=O)OCC1CCN(CCNS(C)(=O)=O)CC1 (10 µM) | 0.0361 | 106% (inactive)
CCC(=O)O[C@@H]1CC(=O)O[C@H](C)C/C=C/C=C/[C@H](O)[C@H](C)C[C@H](CC=O)[C@H](O[C@@H]2O[C@H](C)[C@@H](O[C@H]3C[C@@](C)(O)[C@@H](OC(=O)CC)[C@H](C)O3)[C@H](N(C)C)[C@H]2O)[C@H]1OC [midecamycin] (10 µM) | 0.2 | 102% (inactive)
O=C(O)C(=O)c1cn(Cc2ccccc2)c2ccc(-c3ccc(OC(F)(F)F)cc3)cc12 [tiplaxtinin] (10 µM) | 0.0476 | 106% (inactive)
